Test in all cases: DAPPL (digital affinity profiling via proximity ligation, sequencing); 10 mM Tris-HCl pH 7.5, 50 mM NaCl, 1 mM DTT, 4% glycerol, room temperature, 30 min; GST-TFs on glutathione beads, 16-mer random dsDNA library, 0.1% formaldehyde crosslink after washing; high values mean tight binding
Conditions in all cases: protein: recombinant; tags: N-terminal GST; dsDNA, one strand shown

In one assay the target is T1, FLI1 (Homo sapiens, UniProt Q01543 1-452).
T1 sequence: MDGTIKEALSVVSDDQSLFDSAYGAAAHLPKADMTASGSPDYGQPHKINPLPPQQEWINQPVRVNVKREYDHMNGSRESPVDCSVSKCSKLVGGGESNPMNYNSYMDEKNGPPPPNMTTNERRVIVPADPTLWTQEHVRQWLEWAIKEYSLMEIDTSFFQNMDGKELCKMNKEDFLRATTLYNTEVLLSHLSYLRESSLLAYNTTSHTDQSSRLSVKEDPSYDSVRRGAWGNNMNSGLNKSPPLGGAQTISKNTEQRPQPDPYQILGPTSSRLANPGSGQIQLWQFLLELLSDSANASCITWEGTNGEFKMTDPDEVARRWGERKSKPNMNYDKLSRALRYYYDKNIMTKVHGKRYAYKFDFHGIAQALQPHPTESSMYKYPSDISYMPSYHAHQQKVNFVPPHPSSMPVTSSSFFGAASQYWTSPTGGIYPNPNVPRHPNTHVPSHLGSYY
In a few lines: (§1)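 A tag-only sample was pooled with DNA-barcoded human transcription factors that had been expressed in yeast as GST fusions and captured on glutathione beads. The pools were incubated for 30 min at room temperature with 200 nmole of a random double-stranded 16-mer DNA library in Tris/NaCl/DTT/glycerol buffer, then washed, crosslinked with 0.1% formaldehyde, proximity-ligated (BsaI/T4 ligase, 1 h, 37 °C), PCR-amplified and sequenced on an Illumina NextSeq500. Binding signal is each hexamer's read frequency for a factor divided by its frequency for the tag-only sample.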

Another assay deals with T2, ELK1 (Homo sapiens, UniProt P19419 1-428).
T2 sequence: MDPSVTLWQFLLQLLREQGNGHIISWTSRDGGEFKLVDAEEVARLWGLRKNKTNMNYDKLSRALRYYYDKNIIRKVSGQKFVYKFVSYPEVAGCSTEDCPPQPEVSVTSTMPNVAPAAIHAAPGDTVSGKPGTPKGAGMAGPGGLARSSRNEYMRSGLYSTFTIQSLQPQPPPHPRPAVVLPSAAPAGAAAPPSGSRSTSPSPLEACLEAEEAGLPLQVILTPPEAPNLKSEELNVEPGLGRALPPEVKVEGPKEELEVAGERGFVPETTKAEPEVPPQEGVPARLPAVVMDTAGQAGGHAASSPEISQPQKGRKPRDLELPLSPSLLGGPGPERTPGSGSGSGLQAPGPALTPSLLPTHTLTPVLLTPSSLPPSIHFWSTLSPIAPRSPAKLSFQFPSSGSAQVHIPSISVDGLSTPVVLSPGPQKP
In a few lines:
as §1

The next assay concerns the target T3, GABPA (Homo sapiens, UniProt Q06546 1-454).
T3 sequence: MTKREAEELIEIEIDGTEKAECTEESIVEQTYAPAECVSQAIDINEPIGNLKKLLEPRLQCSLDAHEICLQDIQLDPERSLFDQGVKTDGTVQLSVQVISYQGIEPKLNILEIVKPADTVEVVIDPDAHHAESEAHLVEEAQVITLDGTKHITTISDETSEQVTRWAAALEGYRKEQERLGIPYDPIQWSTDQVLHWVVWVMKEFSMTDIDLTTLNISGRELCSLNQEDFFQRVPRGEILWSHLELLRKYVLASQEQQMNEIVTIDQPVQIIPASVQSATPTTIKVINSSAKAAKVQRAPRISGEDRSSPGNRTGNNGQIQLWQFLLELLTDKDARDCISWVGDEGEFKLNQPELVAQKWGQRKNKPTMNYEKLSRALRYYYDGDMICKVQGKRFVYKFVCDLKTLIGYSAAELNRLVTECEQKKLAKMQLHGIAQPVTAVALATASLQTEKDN
In a few lines: as §1

The next assay addresses T4, ERG (Homo sapiens, UniProt P11308 1-479).
T4 sequence: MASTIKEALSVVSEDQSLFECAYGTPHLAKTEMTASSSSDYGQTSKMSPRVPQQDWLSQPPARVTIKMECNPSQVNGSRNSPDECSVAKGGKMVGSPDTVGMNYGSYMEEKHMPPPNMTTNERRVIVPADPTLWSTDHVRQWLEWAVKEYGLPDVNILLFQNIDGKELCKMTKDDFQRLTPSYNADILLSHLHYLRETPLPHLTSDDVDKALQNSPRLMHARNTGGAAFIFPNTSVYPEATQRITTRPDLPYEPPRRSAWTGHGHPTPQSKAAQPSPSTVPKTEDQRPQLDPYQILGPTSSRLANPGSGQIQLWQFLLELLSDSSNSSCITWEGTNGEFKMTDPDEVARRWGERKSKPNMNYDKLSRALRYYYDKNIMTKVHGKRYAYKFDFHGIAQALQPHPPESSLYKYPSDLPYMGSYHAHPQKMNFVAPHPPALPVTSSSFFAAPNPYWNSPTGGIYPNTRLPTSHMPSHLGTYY
In a few lines: as §1

For another assay, the target named is ELF1 (Homo sapiens, UniProt P32519 1-619). In a few lines: as §1
ELF1, sequence (P32519 whole entry): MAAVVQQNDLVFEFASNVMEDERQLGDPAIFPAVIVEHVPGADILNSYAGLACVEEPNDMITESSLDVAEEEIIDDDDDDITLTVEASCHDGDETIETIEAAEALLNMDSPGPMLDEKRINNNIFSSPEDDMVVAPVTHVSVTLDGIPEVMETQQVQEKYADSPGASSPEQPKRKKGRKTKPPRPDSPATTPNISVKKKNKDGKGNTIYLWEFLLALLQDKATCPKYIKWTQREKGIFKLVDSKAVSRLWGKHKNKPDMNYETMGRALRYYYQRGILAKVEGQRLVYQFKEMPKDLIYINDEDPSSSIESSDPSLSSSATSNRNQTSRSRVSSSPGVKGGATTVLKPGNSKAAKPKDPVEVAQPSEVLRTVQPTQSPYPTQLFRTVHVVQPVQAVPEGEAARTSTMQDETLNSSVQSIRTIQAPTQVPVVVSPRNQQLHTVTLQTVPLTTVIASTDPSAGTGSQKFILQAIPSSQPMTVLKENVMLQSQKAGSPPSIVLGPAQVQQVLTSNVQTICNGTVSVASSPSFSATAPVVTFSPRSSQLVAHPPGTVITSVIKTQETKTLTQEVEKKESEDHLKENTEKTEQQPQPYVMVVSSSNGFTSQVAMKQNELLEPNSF
The target of another assay is T5, EHF (Homo sapiens, UniProt Q9NZC4 1-300).
T5 sequence: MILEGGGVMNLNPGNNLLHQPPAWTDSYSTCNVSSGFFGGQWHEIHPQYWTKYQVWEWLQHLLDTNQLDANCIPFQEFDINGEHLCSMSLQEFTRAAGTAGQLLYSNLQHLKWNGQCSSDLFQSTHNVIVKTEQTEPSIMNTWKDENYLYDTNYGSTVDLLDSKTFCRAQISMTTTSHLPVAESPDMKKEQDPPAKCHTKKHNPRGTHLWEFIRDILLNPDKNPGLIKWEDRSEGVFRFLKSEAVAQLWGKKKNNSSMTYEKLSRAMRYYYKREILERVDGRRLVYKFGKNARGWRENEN
In a few lines: as §1

The target in a further assay is SPI1 (Homo sapiens, UniProt P17947 1-270). In a few lines:
as §1

For another assay, the target named is SPIB (Homo sapiens, UniProt Q01892 1-262). In a few lines: as §1
SPIB, sequence (Q01892 whole entry): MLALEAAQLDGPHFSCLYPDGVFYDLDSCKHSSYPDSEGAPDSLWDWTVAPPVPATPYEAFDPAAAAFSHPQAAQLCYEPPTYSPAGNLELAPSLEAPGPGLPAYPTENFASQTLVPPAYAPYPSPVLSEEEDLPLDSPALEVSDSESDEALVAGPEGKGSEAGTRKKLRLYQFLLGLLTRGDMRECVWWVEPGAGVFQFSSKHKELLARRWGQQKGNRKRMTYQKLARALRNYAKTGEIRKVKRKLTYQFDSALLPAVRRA
A further assay concerns the target T6, ELK3 (Homo sapiens, UniProt P41970 1-407).
T6 sequence: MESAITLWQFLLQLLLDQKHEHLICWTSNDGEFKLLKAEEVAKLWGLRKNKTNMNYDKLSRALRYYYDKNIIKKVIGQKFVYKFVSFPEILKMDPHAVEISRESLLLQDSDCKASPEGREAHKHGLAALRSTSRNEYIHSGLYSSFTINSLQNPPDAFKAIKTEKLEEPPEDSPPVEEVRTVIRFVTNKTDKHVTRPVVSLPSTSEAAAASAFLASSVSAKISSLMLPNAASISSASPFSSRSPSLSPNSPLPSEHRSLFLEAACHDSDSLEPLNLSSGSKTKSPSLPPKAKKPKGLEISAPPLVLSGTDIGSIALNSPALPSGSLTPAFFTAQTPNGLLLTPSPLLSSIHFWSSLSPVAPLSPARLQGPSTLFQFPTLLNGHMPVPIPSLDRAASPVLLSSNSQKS
In a few lines: as §1

The target in the next assay is T7, FEV (Homo sapiens, UniProt Q99581 1-238).
T7 sequence: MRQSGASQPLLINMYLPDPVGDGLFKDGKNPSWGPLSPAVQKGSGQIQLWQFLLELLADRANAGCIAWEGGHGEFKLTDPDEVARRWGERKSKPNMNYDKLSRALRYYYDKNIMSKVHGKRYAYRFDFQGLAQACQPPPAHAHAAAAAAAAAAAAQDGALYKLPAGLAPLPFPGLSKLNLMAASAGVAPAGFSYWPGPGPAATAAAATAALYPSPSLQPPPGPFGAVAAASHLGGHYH
In a few lines: as §1

In another assay the target is ETV5 (Homo sapiens, UniProt P41161 1-510). In a few lines: as §1
ETV5, sequence (P41161 whole entry): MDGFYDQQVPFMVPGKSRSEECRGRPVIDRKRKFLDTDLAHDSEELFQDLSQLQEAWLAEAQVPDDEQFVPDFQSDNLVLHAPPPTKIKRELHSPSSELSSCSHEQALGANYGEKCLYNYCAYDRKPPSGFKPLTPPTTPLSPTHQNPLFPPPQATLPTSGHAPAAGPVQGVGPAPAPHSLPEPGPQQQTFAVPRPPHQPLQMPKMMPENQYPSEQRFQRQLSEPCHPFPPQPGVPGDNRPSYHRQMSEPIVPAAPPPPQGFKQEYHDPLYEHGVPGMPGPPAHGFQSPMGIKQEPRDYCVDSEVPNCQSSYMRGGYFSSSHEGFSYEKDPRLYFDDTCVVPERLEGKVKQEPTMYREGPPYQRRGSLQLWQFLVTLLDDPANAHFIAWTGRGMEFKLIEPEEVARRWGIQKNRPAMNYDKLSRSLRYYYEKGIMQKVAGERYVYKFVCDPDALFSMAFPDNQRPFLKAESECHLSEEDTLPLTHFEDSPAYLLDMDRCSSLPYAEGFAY
The target of a further assay is T8, SPIC (Homo sapiens, UniProt Q8N5J4 1-248).
T8 sequence: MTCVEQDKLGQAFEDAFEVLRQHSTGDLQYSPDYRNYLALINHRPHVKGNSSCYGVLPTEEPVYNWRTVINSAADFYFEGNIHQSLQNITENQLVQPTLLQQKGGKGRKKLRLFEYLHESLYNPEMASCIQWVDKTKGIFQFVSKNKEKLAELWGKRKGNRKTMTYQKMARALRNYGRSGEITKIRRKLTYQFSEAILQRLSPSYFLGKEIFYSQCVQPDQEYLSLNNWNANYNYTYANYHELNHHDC
In a few lines: as §1

Another assay addresses ELF4 (Homo sapiens, UniProt Q99607 1-663). In a few lines: as §1
The target in the next assay is T9, ELK4 (Homo sapiens, UniProt P28324-2 1-405).
T9 sequence: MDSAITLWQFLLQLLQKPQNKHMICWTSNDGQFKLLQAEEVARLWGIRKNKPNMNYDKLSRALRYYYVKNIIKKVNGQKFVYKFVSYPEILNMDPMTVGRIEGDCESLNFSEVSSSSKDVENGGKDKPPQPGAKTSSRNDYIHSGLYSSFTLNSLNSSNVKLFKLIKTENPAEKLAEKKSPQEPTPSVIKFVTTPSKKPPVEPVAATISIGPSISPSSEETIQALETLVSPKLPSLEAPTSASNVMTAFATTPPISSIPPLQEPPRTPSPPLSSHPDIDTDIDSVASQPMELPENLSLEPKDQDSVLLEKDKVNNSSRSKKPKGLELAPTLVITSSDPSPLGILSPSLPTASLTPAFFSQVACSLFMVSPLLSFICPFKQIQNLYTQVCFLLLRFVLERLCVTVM
In a few lines: as §1

The target in a further assay is T10, ETV2 (Homo sapiens, UniProt O00321 1-342).
T10 sequence: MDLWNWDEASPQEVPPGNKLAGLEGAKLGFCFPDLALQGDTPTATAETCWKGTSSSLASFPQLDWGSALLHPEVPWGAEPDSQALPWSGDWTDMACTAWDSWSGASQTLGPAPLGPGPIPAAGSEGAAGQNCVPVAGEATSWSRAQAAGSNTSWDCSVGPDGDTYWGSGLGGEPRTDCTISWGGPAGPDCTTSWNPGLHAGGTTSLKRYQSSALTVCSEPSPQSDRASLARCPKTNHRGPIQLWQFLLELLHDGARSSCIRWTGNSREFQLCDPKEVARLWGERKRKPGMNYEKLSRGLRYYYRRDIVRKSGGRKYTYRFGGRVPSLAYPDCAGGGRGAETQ
In a few lines:
as §1

The next assay deals with T11, ELF3 (Homo sapiens, UniProt P78545 1-371).
T11 sequence: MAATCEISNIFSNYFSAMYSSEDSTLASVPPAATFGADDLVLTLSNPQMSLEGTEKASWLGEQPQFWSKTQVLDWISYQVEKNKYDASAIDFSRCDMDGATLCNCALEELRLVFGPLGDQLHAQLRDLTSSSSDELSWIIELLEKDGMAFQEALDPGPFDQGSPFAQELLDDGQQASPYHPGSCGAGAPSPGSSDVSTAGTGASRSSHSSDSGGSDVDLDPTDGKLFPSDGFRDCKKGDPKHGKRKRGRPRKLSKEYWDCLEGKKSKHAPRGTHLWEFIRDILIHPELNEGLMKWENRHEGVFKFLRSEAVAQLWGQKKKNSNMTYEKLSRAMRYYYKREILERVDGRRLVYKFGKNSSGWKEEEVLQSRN
In a few lines:
as §1

A further assay has as its target ETV1 (Homo sapiens, UniProt P50549 1-477). In a few lines:
as §1

From PMC7862700, “An all-to-all approach to the identification of sequence-specific readers for epigenetic DNA modifications on cytosine” come the findings set out here.

ETV1, sequence (P50549 whole entry): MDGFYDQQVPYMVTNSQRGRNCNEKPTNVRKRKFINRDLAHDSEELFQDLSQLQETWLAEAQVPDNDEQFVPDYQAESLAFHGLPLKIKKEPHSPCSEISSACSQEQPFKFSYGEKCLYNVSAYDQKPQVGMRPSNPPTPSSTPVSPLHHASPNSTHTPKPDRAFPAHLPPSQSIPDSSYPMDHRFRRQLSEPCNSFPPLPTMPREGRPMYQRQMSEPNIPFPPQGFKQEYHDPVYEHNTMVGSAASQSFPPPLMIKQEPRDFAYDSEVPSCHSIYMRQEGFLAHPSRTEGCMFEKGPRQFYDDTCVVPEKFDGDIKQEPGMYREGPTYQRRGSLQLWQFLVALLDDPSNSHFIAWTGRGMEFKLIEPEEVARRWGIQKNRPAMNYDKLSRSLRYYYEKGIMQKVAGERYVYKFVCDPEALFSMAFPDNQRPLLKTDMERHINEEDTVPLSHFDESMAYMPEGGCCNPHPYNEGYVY
ELF4, sequence (Q99607 whole entry): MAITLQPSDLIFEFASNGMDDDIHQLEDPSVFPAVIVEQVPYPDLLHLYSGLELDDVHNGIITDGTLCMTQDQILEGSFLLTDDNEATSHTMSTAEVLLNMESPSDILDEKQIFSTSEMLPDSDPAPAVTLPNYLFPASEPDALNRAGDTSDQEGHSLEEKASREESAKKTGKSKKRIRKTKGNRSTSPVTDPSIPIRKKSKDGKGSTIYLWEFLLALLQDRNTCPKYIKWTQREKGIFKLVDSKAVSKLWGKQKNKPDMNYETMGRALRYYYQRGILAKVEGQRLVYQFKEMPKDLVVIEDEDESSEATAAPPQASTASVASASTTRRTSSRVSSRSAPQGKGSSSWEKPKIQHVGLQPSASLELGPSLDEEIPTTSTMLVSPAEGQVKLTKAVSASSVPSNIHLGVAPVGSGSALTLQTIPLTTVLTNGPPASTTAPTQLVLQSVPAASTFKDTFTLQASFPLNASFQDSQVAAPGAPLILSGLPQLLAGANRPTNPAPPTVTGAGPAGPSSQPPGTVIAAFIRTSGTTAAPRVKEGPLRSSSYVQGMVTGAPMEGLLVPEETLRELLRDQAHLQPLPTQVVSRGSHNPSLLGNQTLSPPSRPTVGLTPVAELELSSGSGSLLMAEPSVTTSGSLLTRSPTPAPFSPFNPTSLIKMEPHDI

With CACTAC, the binding signal with FLI1 is 1.38 fold enrichment (6-mer frequency, TF over GST control); with ELK1, 1.37 fold enrichment (6-mer frequency, TF over GST control); with GABPA, 1.36 fold enrichment (6-mer frequency, TF over GST control); with ERG, 1.31 fold enrichment (6-mer frequency, TF over GST control); with ELF1, 1.33 fold enrichment (6-mer frequency, TF over GST control); in the assay with EHF, 1.28 fold enrichment (6-mer frequency, TF over GST control). For the same sequence, the binding signal is 1.17 fold enrichment (6-mer frequency, TF over GST control) in the assay with SPI1; 1.36 fold enrichment (6-mer frequency, TF over GST control) in the assay with SPIB; 1.27 fold enrichment (6-mer frequency, TF over GST control) with ELK3; 1.35 fold enrichment (6-mer frequency, TF over GST control) with FEV; 1.3 fold enrichment (6-mer frequency, TF over GST control) in the assay with ETV5; 1.14 fold enrichment (6-mer frequency, TF over GST control) with SPIC. Further, the binding signal was 1.27 fold enrichment (6-mer frequency, TF over GST control) with ELF4; 1.37 fold enrichment (6-mer frequency, TF over GST control) with ELK4; 1.34 fold enrichment (6-mer frequency, TF over GST control) with ETV2; 1.3 fold enrichment (6-mer frequency, TF over GST control) with ELF3; 1.21 fold enrichment (6-mer frequency, TF over GST control) with ETV1.
With TGTCCC, the binding signal with FLI1 is 1.27 fold enrichment (6-mer frequency, TF over GST control); with ELK1, 1.35 fold enrichment (6-mer frequency, TF over GST control); in the assay with GABPA, 1.33 fold enrichment (6-mer frequency, TF over GST control); in the assay with ERG it was 1.38 fold enrichment (6-mer frequency, TF over GST control); with ELF1 it was 1.28 fold enrichment (6-mer frequency, TF over GST control); in the assay with EHF, 1.32 fold enrichment (6-mer frequency, TF over GST control). In addition, the binding signal with SPI1 was 1.22 fold enrichment (6-mer frequency, TF over GST control); with SPIB, 1.36 fold enrichment (6-mer frequency, TF over GST control); in the assay with ELK3 it was 1.47 fold enrichment (6-mer frequency, TF over GST control); with FEV, 1.39 fold enrichment (6-mer frequency, TF over GST control); in the assay with ETV5, 1.35 fold enrichment (6-mer frequency, TF over GST control); in the assay with SPIC, 1.26 fold enrichment (6-mer frequency, TF over GST control). The binding signal with ELF4 was 1.29 fold enrichment (6-mer frequency, TF over GST control); with ELK4, 1.4 fold enrichment (6-mer frequency, TF over GST control); with ETV2, 1.44 fold enrichment (6-mer frequency, TF over GST control); with ELF3, 1.65 fold enrichment (6-mer frequency, TF over GST control); with ETV1 it was 1.31 fold enrichment (6-mer frequency, TF over GST control).
